Results published in the OligoGym collection.

Each sequence was assayed against RPL19 (assay: pooled miR-30 sensor sort-seq; sequence = guide strand). Conditions: shRNA.
Further: reference of the scale not given here.

| Sequence | sensor-assay potency score (higher = more potent) |
| --- | --- |
| TTGATGATCTCCTCCTTCTTGG | 0.222 |
| ATACATGTGGCGATCGATCTTC | 0.46 |
| TTCATTGGTCTCATTGGGGTCT | 0.294 |
| TACAGGCTGTGATACATGTGGC | -1.14 |

Each sequence was assayed against RPL27 in the same assay as above. Conditions: shRNA.

| Sequence | sensor-assay potency score (higher = more potent) |
| --- | --- |
| ATTGACGACAGTTTTGTCCAAG | -1.31 |
| TTCACGATGACAGCTTTGCGTC | -0.995 |
| TTGTTCTTGCCTGTCTTGTATC | -1.8 |
| TCTCTCTTCAAACTTGACCTTG | -0.698 |
| TTATCTTTGATCTCTTGGCGAT | -0.525 |
| AGGATCTCTGAAGACATCCTTA | -1.41 |
| TACACTTTCACAAAAGATTTTA | -0.949 |
| ATATCCACAGAGTACCTTGTGG | -0.336 |
| TTTAAGAGCAGGATCTCTGAAG | -0.365 |
| TTCTTCACGATGACAGCTTTGC | -0.801 |
| TATCTTTGATCTCTTGGCGATC | -1.37 |
| TTTATCTTTGATCTCTTGGCGA | -0.218 |

These sequences were tested against RPS27 in the same assay as above. Conditions: shRNA.

| Sequence | sensor-assay potency score (higher = more potent) |
| --- | --- |
| TTCTTCTTGTGTTTCCTCTTCT | 0.637 |
| TTCACATCCATGAAGTAGGAAT | -1.13 |
| TCCTCTTCTCCTCTTCTGGAGA | -1.67 |
| TTGTGCATGGCTAAAGACCGTG | -0.673 |
| TTTTATAGCATCCTGGGCATTT | -0.741 |
| TGAAGGAACATCCTTCTGTAAG | -1.76 |
| TGGTGATTTTATAGCATCCTGG | -1.63 |
| TTCCTCTTCTCCTCTTCTGGAG | -0.516 |
| TGATTTTATAGCATCCTGGGCA | -0.287 |
| TAAGCCTTGCTTTTCCTCCTGT | 0.376 |
| TTTCACATCCATGAAGTAGGAA | 0.096 |
| TTGCTTTTCCTCCTGTAGGCTG | -0.847 |

These sequences were tested against RPS28 in the same assay as above. Conditions: shRNA.

| Sequence | sensor-assay potency score (higher = more potent) |
| --- | --- |
| TTGCGGATGATGGATCGGCTCG | -1.36 |
| TTTTACATTGCGGATGATGGAT | -0.481 |
| AATTCCACGCGCACCTGCGTGC | -0.771 |
| TGTCCCTGAGAACCGGTCCTGC | -1.38 |
| TGGATCGGCTCGTGTCGTCCAT | -1.14 |
| TTGGTGACCCTGGCCAGCTTGA | -1.2 |
| TGCACTGTCCCTGAGAACCGGT | -1.07 |
| TCGGCTCGTGTCGTCCATGAAT | -1.75 |
| TTTACATTGCGGATGATGGATC | -1.07 |
| TGATGGATCGGCTCGTGTCGTC | -1.07 |
| TCGCTCTGACTCCAAAAGGGTG | -1.7 |
